Data taken from PubChem BioAssay.
The source made the active and inactive calls.

Experiments:
[1] = test system: PRMT1 (protein arginine N-methyltransferase 1); assay: PRMT1 binders on small-molecule microarrays, primary screen, biochemical, small-molecule microarray, 635 nm fluorescence (AID 1088); details: small-molecule microarray binding, higher = more signal;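 also: binding of Prmt1 protein to compounds spotted on small-molecule microarray slides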
[2] = yeast growth modulation, basal conditions, primary screen, YJM789 clinical isolate, OD600, 24 h (AID 1089);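 also: growth of clinical yeast isolate S. cerevisiae YJM 789 seeded 1000 cells per well; test concentration not given here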; details: S. cerevisiae YJM789 growth, higher = more signal, called active from +8 up or from −8 down
[3] = fission yeast growth modulation, primary screen, strain 972, OD600, 24 h, no modulator (AID 1090);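 also: basal condition with compound alone and no growth modifier present; test concentration not given here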; details: S. pombe 972 growth, higher = more signal, called active from +8 up or from −8 down
[4] = S. cerevisiae growth modulation with rapamycin, primary screen, strain BY4716, OD600, 96 h (AID 1091); details: higher = more signal, called active from +8 up or from −8 down; also: test concentration not given here
[5] = molecular target: Torsin-1A-interacting protein 2 (Homo sapiens) (UniProt Q8NFQ8); assay: LULL1 binders on small-molecule microarray, primary screen, cell lysate, human LULL1 lysate, 635/667 nm fluorescence (AID 1092); details: hLULL1 lysate binding, 635 nm fluorescence, higher = more signal;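 also: probe is lysate of COS7 cells overexpressing human LULL1; score merges per-feature 667 nm fluorescence with signal-to-noise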
[6] = E. coli growth modulation, two-sided OD650, primary screen, E. coli filamentation project, strain DRC41, 24 h (AID 1093); details: OD650, 24 h, higher = more signal, called active from +8 up or from −8 down;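 also: MC1000 strain lacking acrAB efflux and sulA so SOS filamentation is blocked; test concentration not given here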
[7] = small-molecule microarray binders of probe aLefty2, primary screen, biochemical, biotinylated probe, 635/667 nm fluorescence (AID 1094); details: higher = more signal;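 also: score merges spot fluorescence near 667 nm with spot signal-to-noise ratio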
[8] = test system: Noggin (protein binding on small-molecule microarray); assay: Noggin binders on small-molecule microarray, primary screen, biochemical, 635/667 nm fluorescence (AID 1095); details: 635 nm fluorescence, higher = more signal;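 also: score merges 667 nm feature fluorescence with signal to noise over triplicate slides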
[9] = molecular target: Neurogenic locus notch homolog protein 3 (Homo sapiens) (UniProt Q9UM47); assay: NOTCH3 binders on small-molecule microarray, primary screen, biochemical, 635/667 nm fluorescence (AID 1096); details: NOTCH3 binding, 635 nm fluorescence, higher = more signal
[10] = small-molecule microarray binders of probe aEGFR, primary screen, biochemical, biotinylated probe, 635/667 nm fluorescence (AID 1097); details: higher = more signal;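 also: probe is a biotinylated anti-EGFR antibody binding compounds printed on slides; score combines fluorescence near 667 nm and signal to noise of each spot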
[11] = test system: Plasmodium falciparum Sir2 (PF13_0152, Sir2A); assay: pfSir2 binders on small-molecule microarrays, primary screen, biochemical, small-molecule microarray, 635 nm fluorescence (AID 1098); details: small-molecule microarray binding, fluorescence 635 nm; higher = more signal;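 also: score merges spot fluorescence intensity with its signal-to-noise ratio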
[12] = small-molecule microarray binders of probe aDKK1, primary screen, biochemical, biotinylated probe, 635/667 nm fluorescence (AID 1099); details: higher = more signal;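 also: score merges 667nm spot fluorescence with signal to noise across triplicate slides; reference of the scale not given here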
[13] = small-molecule microarray binders of probe aCHRDL2, primary screen, biochemical, biotinylated probe, 635/667 nm fluorescence (AID 1100); details: higher = more signal
[14] = splicing luciferase reporter signal modulators, primary screen, spliceosome inhibition project, cell-based, HEK293, splice +/- reporter (AID 1101); details: luminescence, 24 h, higher = more signal, called active from +8 up or from −8 down;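 also: HEK293 cells carrying a splicing-competent luciferase reporter gene; test concentration not given here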
[15] = molecular target: Fibroblast growth factor 10 (Homo sapiens) (UniProt O15520); assay: FGF10 binders on small-molecule microarrays, primary screen, biochemical, small-molecule microarray, 635 nm fluorescence (AID 1102); details: FGF10 binding, fluorescence 635 nm, higher = more signal
[16] = test system: glycogen synthase kinase-3 (GSK3A per assay name; protocol says GSK3B); assay: GSK3 binders on small-molecule microarrays, primary screen, biochemical, small-molecule microarray, 635 nm fluorescence, GSK3A (AID 1103); details: small-molecule microarray binding, fluorescence 635 nm; higher = more signal; also: the record names both GSK3A and GSK3B
[17] = molecular target: Epidermal growth factor receptor (Homo sapiens) (UniProt P00533); assay: EGFR binders on small-molecule microarrays, primary screen, biochemical, small-molecule microarray, 635 nm fluorescence (AID 1104); details: EGFR binding, higher = more signal;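 also: score merges 667 nm emission intensity with spot signal to noise over triplicate slides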
[18] = molecular target: Follistatin-related protein 3 (Homo sapiens) (UniProt O95633); assay: FSTL3 binders on small-molecule microarrays, primary screen, biochemical, small-molecule microarray, 635 nm fluorescence (AID 1105); details: FSTL3 binding, higher = more signal;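 also: score merges emission near 667 nm and signal to noise per printed spot across three slides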
[19] = molecular target: Dickkopf-related protein 1 (Homo sapiens) (UniProt O94907); assay: DKK1 binders on small-molecule microarrays, primary screen, biochemical, small-molecule microarray, 635 nm fluorescence scan (AID 1106); details: DKK1 binding, higher = more signal;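 also: score merges emission near 667 nm with signal to noise over three replicate slides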
[20] = test system: Inhibin beta A chain (activin A); assay: INHBA (activin A) binders on microarrays, primary screen, biochemical, small-molecule microarray, 635 nm fluorescence scan (AID 1107); details: small-molecule microarray binding, higher = more signal;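 also: mouse activin A protein probed at 4.33 µg/mL on printed slides; score merges bound-protein fluorescence near 667 nm with spot signal-to-noise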

Chain of Neurogenic locus notch homolog protein 3 (Homo sapiens) (Q9UM47 whole entry, looked up): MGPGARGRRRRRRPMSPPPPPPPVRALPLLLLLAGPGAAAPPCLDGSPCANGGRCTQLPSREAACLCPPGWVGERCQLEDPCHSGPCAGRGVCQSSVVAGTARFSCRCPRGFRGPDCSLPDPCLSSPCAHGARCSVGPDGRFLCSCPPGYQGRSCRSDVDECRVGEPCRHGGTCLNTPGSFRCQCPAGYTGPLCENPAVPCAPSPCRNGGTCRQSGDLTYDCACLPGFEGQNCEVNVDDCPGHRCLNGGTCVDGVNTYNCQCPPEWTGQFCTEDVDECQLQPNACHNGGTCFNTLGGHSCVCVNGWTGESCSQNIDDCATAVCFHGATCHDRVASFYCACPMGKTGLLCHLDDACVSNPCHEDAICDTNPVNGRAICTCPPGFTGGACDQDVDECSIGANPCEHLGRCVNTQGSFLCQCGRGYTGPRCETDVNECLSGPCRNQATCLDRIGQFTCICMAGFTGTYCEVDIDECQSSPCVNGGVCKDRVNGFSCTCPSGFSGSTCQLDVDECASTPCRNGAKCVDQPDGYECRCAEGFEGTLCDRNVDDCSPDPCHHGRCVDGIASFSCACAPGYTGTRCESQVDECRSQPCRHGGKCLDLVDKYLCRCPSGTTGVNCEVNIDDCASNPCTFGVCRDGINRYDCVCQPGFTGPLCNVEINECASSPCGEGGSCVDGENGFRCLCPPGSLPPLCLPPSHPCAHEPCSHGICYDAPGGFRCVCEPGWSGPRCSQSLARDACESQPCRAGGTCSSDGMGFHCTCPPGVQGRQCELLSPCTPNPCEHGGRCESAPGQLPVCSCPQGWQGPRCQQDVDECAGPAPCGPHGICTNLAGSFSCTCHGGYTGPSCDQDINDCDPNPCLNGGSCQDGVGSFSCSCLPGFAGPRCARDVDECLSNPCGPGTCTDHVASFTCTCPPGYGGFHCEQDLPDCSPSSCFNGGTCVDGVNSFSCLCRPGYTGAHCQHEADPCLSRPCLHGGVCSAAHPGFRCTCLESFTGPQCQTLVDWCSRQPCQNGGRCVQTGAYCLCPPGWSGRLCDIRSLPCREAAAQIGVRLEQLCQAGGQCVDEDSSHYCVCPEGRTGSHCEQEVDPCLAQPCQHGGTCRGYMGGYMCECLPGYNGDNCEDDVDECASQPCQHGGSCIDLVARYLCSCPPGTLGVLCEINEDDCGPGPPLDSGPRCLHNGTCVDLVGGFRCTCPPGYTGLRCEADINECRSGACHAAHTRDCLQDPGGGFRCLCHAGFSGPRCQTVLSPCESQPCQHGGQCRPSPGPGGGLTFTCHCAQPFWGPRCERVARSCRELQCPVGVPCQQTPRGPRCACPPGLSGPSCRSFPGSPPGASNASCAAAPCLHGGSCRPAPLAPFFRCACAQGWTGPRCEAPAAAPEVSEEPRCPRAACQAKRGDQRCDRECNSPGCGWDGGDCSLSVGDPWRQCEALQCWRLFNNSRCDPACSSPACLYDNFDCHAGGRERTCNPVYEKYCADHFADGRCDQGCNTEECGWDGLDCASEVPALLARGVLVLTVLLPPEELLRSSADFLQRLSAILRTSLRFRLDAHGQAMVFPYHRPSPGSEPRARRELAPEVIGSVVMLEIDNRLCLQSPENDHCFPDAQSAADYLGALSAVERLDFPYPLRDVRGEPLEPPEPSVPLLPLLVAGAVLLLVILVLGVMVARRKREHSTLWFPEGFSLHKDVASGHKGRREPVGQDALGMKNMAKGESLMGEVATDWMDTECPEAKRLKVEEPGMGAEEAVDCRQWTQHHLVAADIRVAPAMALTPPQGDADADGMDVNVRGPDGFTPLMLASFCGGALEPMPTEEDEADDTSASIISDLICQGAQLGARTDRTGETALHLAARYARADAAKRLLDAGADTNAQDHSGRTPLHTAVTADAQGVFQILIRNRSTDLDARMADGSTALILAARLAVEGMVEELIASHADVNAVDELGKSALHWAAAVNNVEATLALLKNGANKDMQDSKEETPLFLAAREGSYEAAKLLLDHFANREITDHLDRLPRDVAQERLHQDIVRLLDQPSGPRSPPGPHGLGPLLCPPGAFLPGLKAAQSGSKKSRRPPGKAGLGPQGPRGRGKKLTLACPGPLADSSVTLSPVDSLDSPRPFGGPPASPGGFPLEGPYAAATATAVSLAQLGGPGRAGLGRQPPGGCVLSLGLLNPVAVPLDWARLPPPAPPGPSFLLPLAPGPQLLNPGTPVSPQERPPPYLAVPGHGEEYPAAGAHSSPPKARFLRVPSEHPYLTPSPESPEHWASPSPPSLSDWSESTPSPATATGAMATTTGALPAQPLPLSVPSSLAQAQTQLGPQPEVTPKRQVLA
Chain of Fibroblast growth factor 10 (Homo sapiens) (O15520 whole entry, looked up): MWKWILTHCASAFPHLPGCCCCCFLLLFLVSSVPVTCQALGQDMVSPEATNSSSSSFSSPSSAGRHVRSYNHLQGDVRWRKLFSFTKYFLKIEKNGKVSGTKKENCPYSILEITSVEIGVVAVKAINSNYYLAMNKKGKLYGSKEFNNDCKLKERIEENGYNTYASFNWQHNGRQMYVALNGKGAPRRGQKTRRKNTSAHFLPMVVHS
Chain of Follistatin-related protein 3 (Homo sapiens) (O95633 whole entry, looked up): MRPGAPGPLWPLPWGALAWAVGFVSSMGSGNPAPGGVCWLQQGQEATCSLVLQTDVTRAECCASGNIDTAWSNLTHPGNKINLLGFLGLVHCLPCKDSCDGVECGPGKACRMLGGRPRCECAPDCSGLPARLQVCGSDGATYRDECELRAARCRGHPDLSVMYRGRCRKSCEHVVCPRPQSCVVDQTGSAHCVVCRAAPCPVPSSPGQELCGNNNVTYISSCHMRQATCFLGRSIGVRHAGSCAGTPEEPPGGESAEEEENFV
Chain of Dickkopf-related protein 1 (Homo sapiens) (O94907 whole entry, looked up): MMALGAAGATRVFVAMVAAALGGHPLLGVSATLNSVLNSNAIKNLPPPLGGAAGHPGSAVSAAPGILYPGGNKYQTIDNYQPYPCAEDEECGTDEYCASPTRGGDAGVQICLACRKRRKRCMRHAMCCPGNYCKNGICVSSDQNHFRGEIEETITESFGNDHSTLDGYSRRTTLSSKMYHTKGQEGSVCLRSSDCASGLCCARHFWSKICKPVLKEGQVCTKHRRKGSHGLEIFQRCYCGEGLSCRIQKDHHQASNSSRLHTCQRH
Chain of Torsin-1A-interacting protein 2 (Homo sapiens) (Q8NFQ8 whole entry, looked up): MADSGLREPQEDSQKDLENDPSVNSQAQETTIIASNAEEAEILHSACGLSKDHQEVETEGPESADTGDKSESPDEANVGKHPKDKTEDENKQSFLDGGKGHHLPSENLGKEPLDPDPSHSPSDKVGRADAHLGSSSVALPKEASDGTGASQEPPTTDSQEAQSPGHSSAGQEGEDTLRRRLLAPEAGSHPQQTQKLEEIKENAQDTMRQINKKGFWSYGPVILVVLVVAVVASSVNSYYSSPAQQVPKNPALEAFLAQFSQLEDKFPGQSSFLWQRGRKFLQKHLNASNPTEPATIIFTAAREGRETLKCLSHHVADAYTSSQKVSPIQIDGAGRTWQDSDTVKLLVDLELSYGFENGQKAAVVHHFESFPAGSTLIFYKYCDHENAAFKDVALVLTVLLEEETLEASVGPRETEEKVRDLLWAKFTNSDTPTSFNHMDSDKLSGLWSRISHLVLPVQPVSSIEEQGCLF
Chain of Epidermal growth factor receptor (Homo sapiens) (P00533 whole entry, looked up): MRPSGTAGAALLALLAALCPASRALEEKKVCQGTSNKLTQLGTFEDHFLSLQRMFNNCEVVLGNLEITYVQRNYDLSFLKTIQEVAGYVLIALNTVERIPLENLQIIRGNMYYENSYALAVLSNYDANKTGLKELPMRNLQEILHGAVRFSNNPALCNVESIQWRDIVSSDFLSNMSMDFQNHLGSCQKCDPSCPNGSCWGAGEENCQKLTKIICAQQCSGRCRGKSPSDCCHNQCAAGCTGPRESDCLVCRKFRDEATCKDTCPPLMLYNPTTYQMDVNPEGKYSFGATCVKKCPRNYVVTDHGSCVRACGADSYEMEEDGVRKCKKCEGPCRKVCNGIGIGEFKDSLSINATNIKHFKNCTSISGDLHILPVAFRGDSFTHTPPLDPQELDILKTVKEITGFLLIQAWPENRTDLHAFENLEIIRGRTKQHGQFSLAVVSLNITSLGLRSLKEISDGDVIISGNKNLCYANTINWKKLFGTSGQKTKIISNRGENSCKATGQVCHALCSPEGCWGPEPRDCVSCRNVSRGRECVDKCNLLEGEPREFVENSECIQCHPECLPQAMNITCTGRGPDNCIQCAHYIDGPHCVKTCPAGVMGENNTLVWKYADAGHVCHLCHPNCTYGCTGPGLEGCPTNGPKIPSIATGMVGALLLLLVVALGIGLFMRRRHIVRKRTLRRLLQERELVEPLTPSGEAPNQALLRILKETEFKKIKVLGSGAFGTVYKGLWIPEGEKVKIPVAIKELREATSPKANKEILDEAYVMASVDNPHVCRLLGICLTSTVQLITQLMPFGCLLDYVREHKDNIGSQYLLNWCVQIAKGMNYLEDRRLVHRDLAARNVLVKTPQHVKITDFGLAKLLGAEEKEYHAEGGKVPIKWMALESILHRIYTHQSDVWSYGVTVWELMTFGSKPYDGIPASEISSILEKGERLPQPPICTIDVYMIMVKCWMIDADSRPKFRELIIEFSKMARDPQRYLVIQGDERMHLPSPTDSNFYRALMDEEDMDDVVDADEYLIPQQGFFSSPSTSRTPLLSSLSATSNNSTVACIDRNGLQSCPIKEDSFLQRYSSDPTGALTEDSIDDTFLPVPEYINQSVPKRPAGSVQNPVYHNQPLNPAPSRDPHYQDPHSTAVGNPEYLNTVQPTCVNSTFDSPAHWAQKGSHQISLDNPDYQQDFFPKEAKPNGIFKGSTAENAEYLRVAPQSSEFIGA

Compound	composite z-score [1]	z-score [2]	z-score [3]	z-score [4]	composite z-score [5]	z-score [6]	composite z-score [7]	composite z-score [8]	composite z-score [9]	composite z-score [10]	composite z-score [11]	composite z-score [12]	composite z-score [13]	z-score [14]	composite z-score [15]	composite z-score [16]	composite z-score [17]	composite z-score [18]	composite z-score [19]	composite z-score [20]
CCCNC(=O)[C@@]1(c2ccc([N+](=O)[O-])cc2)CC(=O)N(C2CCCCC2)[C@@H]1c1ccc(CO)cc1	1.57	1.3 (inactive)	-0.514 (inactive)	1.11 (inactive)	2.8	0.824 (inactive)	0.0744	1.65	1.04	-0.0729	0.472	0.175	0.39	-0.867 (inactive)	0.946	1.22	0.237	0.869	0.301	0.254
C[C@@H]1ON(c2ccc(C(=O)OC(C)(C)C)cc2)[C@H](c2ccc(O)cc2)[C@H]1C(=O)N1C(=O)OC[C@H]1Cc1ccccc1	1.56	0.465 (inactive)	-0.29 (inactive)	1.84 (inactive)	1.24	-0.63 (inactive)	-0.146	0.525	1.12	-0.0333	0.632	0.0187	-0.369	0.121 (inactive)	0.663	1.06	0.365	0.431	0.449	-0.0851
[N-]=[N+]=NCc1ccccc1[C@H]1OC(c2ccc(OCCCO)cc2)=N[C@@]1(CCS(=O)(=O)c1ccccc1)C(=O)N1CCCCC1	1.55	0.341 (inactive)	-0.0527 (inactive)	3.75 (inactive)	3.34	-0.334 (inactive)	0.574	0.876	0.992	0.283	1.15	1.05	1.42	-0.33 (inactive)	0.644	1.28	0.169	0.909	-0.202	1.57
CN1C(=O)C2C=CC(C(O)c3cccc4ccccc34)N(N3CCCCC3)C2C1=O (stereo not given)	1.55	-0.0899 (inactive)	1.13 (inactive)	0.579 (inactive)	2.86	-1.09 (inactive)	0.101	0.354	1.1	0.299	1.52	1.11	1.21	1.81 (inactive)	0.595	1.31	0.396	1.09	0.353	0.784
CC(C)[Si](C#CCCCC#N)(O[C@H](c1ccccc1)c1cn([C@H](CO)Cc2ccccc2)nn1)C(C)C	0.848	-2.62 (inactive)	-11.3 (active)	-4.64 (inactive)	1.25	1.4 (inactive)	-0.181	0.349	1.02	-0.0843	0.726	-0.151	0.138	-0.401 (inactive)	0.61	0.709	0.52	1.36	0.598	0.0469
O=C(NCC(F)(F)F)[C@@H]1c2ccccc2C(=O)N(Cc2ccc(OC(F)(F)F)cc2)[C@H]1c1ccc(CO)cc1	1.53	-0.54 (inactive)	-0.046 (inactive)	-1.1 (inactive)	1.81	0.583 (inactive)	-0.143	0.575	0.0891	-0.0978	1.16	-0.113	0.433	-0.693 (inactive)	0.347	-0.285	-0.0633	0.284	0.0428	0.551
C=CCC(OC(C)=O)[C@@H]1[C@@H](N(Cc2ccc(-c3cccc(C(F)(F)F)c3)o2)C(=O)c2ccc(-c3ccccc3)cc2)c2cc(OCCCO)ccc2N1C(=O)c1ccc2ccccc2n1 (stereo not given in full)	-1.08	0.672 (inactive)	0.789 (inactive)	0.847 (inactive)	-0.244	-0.656 (inactive)	-0.0063	-0.0955	0.0478	-0.0656	-0.219	0.148	0.202	0.39 (inactive)	0.129	-0.587	-0.049	0.472	-0.0126	1.28
O=C1c2ccccc2[C@](Cc2ccccc2I)(C(=O)NCC(F)(F)F)[C@H](c2ccc(CO)cc2)N1C1CCCCC1	1.56	0.0808 (inactive)	-1.76 (inactive)	-0.0447 (inactive)	3.02	1.38 (inactive)	-0.0408	0.169	1.08	-0.0315	1.6	0.663	0.821	1.47 (inactive)	1.04	0.884	0.109	0.66	-0.239	0.82
C=CC[C@]1(C(=O)O)COC(c2ccc(OCCCO)cc2)=N1	0.262	-0.396 (inactive)	-0.636 (inactive)	-0.581 (inactive)	3.36	-0.204 (inactive)	-0.0784	0.253	0.0614	-0.0828	1.58	-0.133	0.568	-0.565 (inactive)	-0.0346	0.156	0.0943	0.406	0.117	0.888
NCCCCCCNC(=O)[C@@H]1C[C@@H]2C(=O)N[C@@H](CCCCN)C(=O)N2[C@@H]1c1cccc(OCCO)c1	1.28	0.825 (inactive)	0.962 (inactive)	0.487 (inactive)	2.14	0.398 (inactive)	0.885	0.763	0.362	0.393	1.85	0.772	1.14	-0.615 (inactive)	0.243	0.543	0.412	0.171	1.64	0.702
